This is a sample that favours compounds with a hit; in the whole collection about 1.2% have one here.
LMP1 NFkB inh = Epstein-Barr LMP1 NF-kappaB reporter inhibition | LMP1-induced NF-kappaB luciferase reporter cells, luminescence | inhibition, % at 12.5 µM | 0.69% of 350,000 active | AID 504558; in the data active means inhibition above about 41%; inconclusive means no clear call, values can overlap the other calls
LRH-1 inv ag = inverse agonists of human LRH-1 (NR5A2); HEK293T StAR-luciferase reporter, LRH-1 transfected, 24 h; inhibition, % at 3.6 µM; 0.13% of 360,000 active;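 active means inhibition above the mean inhibition of all tested compounds plus 3 SD, cut at about 73% in these data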
Shn3 inh set2 = Schnurri-3 reporter inhibition in Clone20 osteoblasts; Clone20 osteoblast Shn3 3'UTR firefly luciferase, 24 h; inhibition, % at 12.5 µM; 0.52% of 360,000 active; AID 588674;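 active means mean inhibition of at least 75% with every replicate also reaching 75%; inconclusive means mean inhibition at least 75% but some replicate below; inactive means mean inhibition below 75%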
NCOA2 inhibitor = human SRC2 (NCOA2) inhibition. Q15596. HEK293 GAL4-SRC2 luciferase reporter, luminescence. inhibition, % at 9 µM. 0.17% of 370,000 active. AID 651957;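 active means inhibition above the mean inhibition of all tested compounds plus 3 SD, set per campaign, cut at about 52% in these data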
NCOA1 inh = inhibitors of human steroid receptor coactivator 1 (SRC1); 0.12% of 360,000 active; AID 588354; inhibition, % at 3.6 µM; HEK293 GAL4-SRC1 luciferase reporter, luminescence; Q15788;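 active means inhibition above the campaign mean plus 3 SD, with each screening campaign given its own cutoff, cut at about 60% in these data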
NCOA3 inh = human NCOA3 inhibition. inhibition, % at 3.6 µM. Q9Y6Q9. 0.17% of 360,000 active. HEK293 GAL4-SRC3 luciferase reporter, luminescence. AID 588352;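 active means inhibition above a per-campaign cutoff, the mean of all compounds plus 3 SD, cut at about 60% in these data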;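 further: higher means less SRC3-driven luciferase light from the GAL4 reporter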
Numbers stand for hits; - = inactive; ? = inconclusive; . = no result shown; ! = not confirmed by another sample.

SMILES | LMP1 NFkB inh | LRH-1 inv ag | Shn3 inh set2 | NCOA2 inhibitor | NCOA1 inh | NCOA3 inh
O=C1NCCc2c1[nH]c1ccccc21 | - | - | - | - | - | -
COc1cc(/C=N/NC(=O)c2ccc(COc3cc(C)ccc3C(C)C)cc2)cc(OC)c1O | - | - | - | 62.5 | - | -
O=C(CCCOc1ccccc1)N1CCN(c2ccccc2)CC1 | 86 | - | - | - | - | -
COc1ccc(NC(=O)/C(Cl)=C(/Cl)S(=O)(=O)Cc2ccc(C)cc2)cn1 | 87 | - | ? | . | - | -
O=C(CSc1nnc(-c2cccnc2)n1Cc1ccco1)Nc1ccc(F)cc1Cl | . | . | . | - | . | .
CC1CCC(C(C)C)C(OC(=O)Cn2c(-c3ccc(F)cc3)[n+](C)c3ccccc32)C1 (stereo unspecified) | - | - | - | - | - | 67
Cc1csc(NC(=O)CCc2c(C)nc3cc(-c4ccc(Cl)cc4)nn3c2C)n1 | - | - | - | 66.4 | - | -
Cc1cccc(C)c1NC(=O)C1CCCN1S(=O)(=O)c1cccc2cccnc12 (stereo unspecified) | . | . | . | - | . | .
CCOC(=O)c1c2c(n(Cc3ccccc3)c1C)C(=O)C(=O)c1ccccc1-2 | - | - | 89 | - | - | -
C=C1C(=O)[C@]23C[C@H]1CC[C@H]2[C@]1(C)[C@@H](OC(C)=O)CC[C@@](C)(C(=O)O)[C@H]1C[C@@H]3O | . | - | - | - | - | -
CCOC(=O)C1CCN(C(=O)c2sc3nc(C)nc(N4CCC(C)CC4)c3c2C)CC1 | - | - | 88 | - | - | -
CC1CCC(C(C)C)C(OC(=O)Cn2c(-c3ccccc3)[n+](C)c3ccccc32)C1 (stereo unspecified) | - | 75 | 86! | - | - | 79
O=S(=O)(/C=C/C=C/S(=O)(=O)c1ccccc1)c1ccccc1 | - | - | 98.0 | - | - | -
C/C(=N/NC(=O)c1cnccn1)c1ccncc1 | - | - | - | - | - | -
COC(=O)c1cc2c(c3c4cc(C)ccc4n(S(=O)(=O)c4ccc(C)cc4)c13)C(=O)N(Cc1ccccc1OC)C2 | . | . | . | - | . | .
O=C1O/C(=C/c2ccccc2)c2ccccc21 | - | - | - | - | - | -
COc1ccc(-n2c(O)c(/C=N/Nc3nc(C)cc(C)n3)c3ccccc3c2=O)cc1OC | - | - | 91 | - | - | -
C=CC[C@H]1c2ccccc2[C@H]2N3N=Cc4ccccc4[C@H]3[C@H](CCCC)C(=O)N2N1C(=O)NCc1ccccc1 | . | . | . | - | . | .
Cc1ccc(C(=O)c2c(C)oc3c2C(=O)C(=O)c2ccccc2-3)cc1 | 46 | - | 96 | . | - | -
CC(C)C[C@H](N)c1nnc(SCC(=O)Nc2ccc(Br)cc2)o1 | - | - | - | - | - | -
CCCOC(=O)c1ccc(OCC(O)Cn2c(C)nc3ccccc32)cc1 (stereo unspecified) | - | - | 89 | - | - | -
O=C(NCc1nc2ccccc2[nH]1)c1ccc(Cl)c(S(=O)(=O)N2CCCC2)c1 | - | - | - | - | - | -
COCC#Cc1ccc(CC[C@H]2O[C@H]3CC[C@@H](CO)O[C@H]3C[C@H]2n2cc(C3CC3)nn2)cc1 | . | . | . | - | . | .
CC(C)CC(N)c1csc(NC(=O)c2cc(C(C)(C)C)nn2Cc2ccccc2)n1 (stereo unspecified) | . | - | 96.9 | - | - | -
C=CCN(CC=C)C[C@@H]1CSCCS(=O)(=O)N1 | . | . | . | - | . | .
SMILES | LMP1 NFkB inh | LRH-1 inv ag | Shn3 inh set2 | NCOA2 inhibitor | NCOA1 inh | NCOA3 inh
O=C(C(=O)N1CCN(S(=O)(=O)c2cccc3ccccc23)CC1)c1cccc(C(F)(F)F)c1 | . | . | . | - | . | .
CC(=O)Nc1nc(C)c(-c2csc(Nc3ccc(O)cc3)n2)s1 | 45 | - | - | . | - | -
O=C(C(=Cc1ccccc1)CN1CCCCC1)c1ccccc1 | 90.5 | 77.3 | 95.0 | - | - | -
COc1ccccc1-c1cc(C(F)(F)F)nc(S(=O)(=O)CCCC(=O)Nc2cccnc2Cl)n1 | - | - | 91 | - | - | -
COc1cccc2sc(=NC(=O)CS(=O)(=O)c3ccc(F)cc3)n(C)c12 | - | - | - | - | - | -
CC(C)CCNC(=O)C1CCN(S(=O)(=O)c2ccc3c(c2)CC(C)N3C(=O)C2CC2)CC1 (stereo unspecified) | 54 | - | - | - | - | -
COC(=O)Nc1sc2c(c1C(=O)NCc1ccco1)CCCC2 | 56 | - | - | - | - | -
Cc1ccc(F)cc1C(=O)N(Cc1ccccn1)CC1CCCO1 (stereo unspecified) | . | . | . | - | . | .
COc1ccc(C2/C=C\CN(C(=O)c3ccc(C)cc3)[C@H](Cc3ccccc3)C(=O)N2Cc2ccc(F)cc2)cc1 (stereo partly specified) | - | - | 87 | . | - | -
COc1ccccc1N1CCN(c2ncc(C(=O)N3CCN(c4cccc(Cl)c4)CC3)c3ccccc23)CC1 | - | - | 92.7 | - | - | -
Cc1cccc(C)c1Nc1nc2ccccc2o1 | 64 | - | - | - | - | -
O=C(NCCc1ccccc1)OCc1cn(Cc2ccccc2C(F)(F)F)nn1 | . | . | . | - | . | .
Cc1c(N=Cc2ccc(O)c(Br)c2)cccc1[N+](=O)[O-] | 47 | - | - | - | - | -
S=C(Nc1ccccc1)OC1CCC12CCC(c1ccccc1)CC2 (stereo unspecified) | . | . | . | - | . | .
Cc1cccc(-n2c(O)c(C=Nc3c(C)n(C)n(-c4ccccc4)c3=O)c3ccccc3c2=O)n1 | 58.1! | - | - | - | - | -
C[C@@H](OC(=O)c1[nH]cnc1C(=O)N1CCc2ccccc2C1)c1ccccc1 | 85 | - | - | - | - | -
Cc1ccc2oc(C(=O)Nc3ccc(S(=O)(=O)Nc4onc(C)c4C)cc3)c(C)c2c1 | 65.9 | - | - | - | - | -
CCOC(=O)[C@H]1[C@H]2COc3ccc(C)cc3[C@@H]2N2C(=O)CN(Cc3ccc(OC)cc3)C(=O)[C@@]12C | 45 | - | - | - | - | -
Cc1cc(/C=N/Nc2ncnc(N)c2[N+](=O)[O-])c(C)n1-c1ccccc1 | 78 | - | - | - | - | -
O=C(O)c1ccc(NC2=C(Cl)C(=O)c3ccccc3C2=O)cc1 | - | - | 95 | - | - | -
CN1/C(=C\C=O)C(C)(C)c2ccccc21 | - | - | - | - | - | -
COc1ccc(-n2c(O)c(/C=N/NS(=O)(=O)c3ccc(C)cc3)c3ccccc3c2=O)cc1OC | - | - | - | - | - | -
Cc1cc(S(=O)(=O)c2ccc(Cl)cc2)nc(S(=O)(=O)c2ccc(Cl)cc2)c1C#N | 52 | - | 91 | - | - | -
Oc1ccccc1N=Nc1nc(-c2ccccc2)c(-c2ccccc2)[nH]1 | 84 | 98 | 88 | - | 74 | 87
O=c1cc(-c2ccccc2Cl)oc2cc(O)cc(O)c12 | - | - | - | - | - | -
CCOC(=O)C1CCN(c2ncnc3c2cnn3-c2ccc(Cl)cc2)CC1 | - | - | - | - | - | -

Screens (PubChem)
